We go through 105 sequences from a collection of fitness landscapes (doi:10.1038/s41467-024-54723-y).

Whole data set: some 18,000 sequences, median “TetR repression strength (sort-seq, GFP reporter)” near 0.23, cut for the highest 2% near 0.68. What follows is part of a selection rich in the highest values, with near analogues and random picks from the rest.

Sequence of TetR (class B, Tn10) (P04483 whole entry): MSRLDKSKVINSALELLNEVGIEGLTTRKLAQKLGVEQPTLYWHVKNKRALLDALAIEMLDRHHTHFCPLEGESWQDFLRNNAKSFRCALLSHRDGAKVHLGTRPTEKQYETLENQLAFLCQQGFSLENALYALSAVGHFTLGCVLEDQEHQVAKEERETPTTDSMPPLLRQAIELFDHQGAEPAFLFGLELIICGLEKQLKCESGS

This experiment has as its target TetR (class B, Tn10) (UniProt P04483). Kind of experiment: TetR repression strength (sort-seq, GFP reporter) (relative to tetO2 = 1); higher = stronger repression. As to conditions: E. coli. Summed up:
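E. coli SIG10-MAX carried a low-copy plasmid library with eight randomized operator positions between a constitutive promoter and sfGFP, with TetR constitutively expressed. Cells grew 5 h at 37 °C in LB with 50 µg/mL chloramphenicol, then 10^6 cells were FACS-sorted into 13 fluorescence bins, each Illumina-sequenced. Repression strength is the top bin index plus one minus the read-weighted mean bin, divided by the wild-type operator value. Three independent transformations; variants with ≥30 reads in all replicates and CV ≤0.5 were averaged.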
TCCCTTCTAGTCCTCGAGA: the TetR repression strength was 0.421. The value for TCCCTTCTAGTTACTGAGA was 0.464; that for TCCCATTCAGTCCGCGAGA was 0.259. TCCCTACAAGTCATCGAGA displayed a TetR repression strength of 0.309.

The sequence TCCCCGCCAGTCCAGGAGA yielded a TetR repression strength of 0.104. The value for TCCCCATAAGTGATAGAGA was 0.522; that for TCCCGGTAAGTGAAGGAGA was 0.14. In turn, TCCCGTCAAGTAGCCGAGA gave a TetR repression strength of 1.02. TCCCTGCTAGTTAGGGAGA had a TetR repression strength of 0.181. TCCCGTTCAGTTTGTGAGA came in with a TetR repression strength of 0.145. The value for TCCCCAGAAGTCGTTGAGA was 0.061. The value for TCCCTGGGAGTCGAAGAGA was 0.196; that for TCCCGACGAGTCGACGAGA was 0.178; that for TCCCGTCGAGTAAGTGAGA was 0.219. As to TCCCGTGAAGTGGGCGAGA, the TetR repression strength stood at 0.0935. In turn, TCCCGGAGAGTCCTTGAGA gave a TetR repression strength of 0.295. Then TCCCAAATAGTGCTTGAGA, with 0; and TCCCCTAGAGTGGGGGAGA, with 0.195; and TCCCATTGAGTCCTAGAGA, with 0.304.

For TCCCGAGGAGTACGAGAGA, the TetR repression strength turned out to be 0.222. TCCCTTGGAGTCGGGGAGA had a TetR repression strength of 0.319. The value for TCCCGGCGAGTCGTTGAGA was 0.801; that for TCCCGGATAGTGACCGAGA was 0.131. Then TCCCTATAAGTCATTGAGA, with 0.498; and TCCCGAGCAGTGCTAGAGA, with 0.661; and TCCCAGTCAGTCTTTGAGA, with 0.726. On to TCCCTCCCAGTGTCGGAGA, for which the TetR repression strength worked out at 0.295. In turn, TCCCGATAAGTTTACGAGA gave a TetR repression strength of 0.495.

TCCCTATCAGTCATCGAGA: the TetR repression strength is 0.747. The value for TCCCAGGCAGTGTGTGAGA was 0.207; that for TCCCGCCAAGTAAAAGAGA was 0.298; that for TCCCCAAAAGTGTGGGAGA was 0.821. As to TCCCACCAAGTAGGAGAGA, the TetR repression strength was determined as 0.285. The value for TCCCGCAGAGTATGTGAGA was 0.171; that for TCCCTGTCAGTGTCGGAGA was 0.388. The sequence TCCCTCGGAGTCTGTGAGA returned a TetR repression strength of 0.215. Turning to TCCCTGGTAGTTAGAGAGA, the TetR repression strength turned out to be 0.821. Then TCCCCATCAGTGATAGAGA, with 0.966; and TCCCTTTCAGTTTTGGAGA, with 0.151; and TCCCCGCGAGTGACAGAGA, with 0.569. TCCCTGATAGTTTTCGAGA: the TetR repression strength was 0.301.

TCCCTGAGAGTCGTGGAGA yielded a TetR repression strength of 0.239. Take TCCCACTGAGTGCCTGAGA: the TetR repression strength stood at 0.139. The value for TCCCAACTAGTCGACGAGA was 0.701.

Sequence TCCCAATCAGTTATCGAGA had a TetR repression strength of 0.468. TCCCGCGTAGTTACCGAGA came in with a TetR repression strength of 0.161. The value for TCCCCATAAGTCCTTGAGA was 0.415; that for TCCCTGGGAGTTTAGGAGA was 0.302. Then TCCCCTAAAGTACAGGAGA, with 0.0737; and TCCCTCAGAGTTCCAGAGA, with 0.313; and TCCCGACCAGTGACAGAGA, with 0.644.

In turn, TCCCAATCAGTGTGTGAGA came in with a TetR repression strength of 0.101.

TCCCTAGGAGTACGAGAGA registered a TetR repression strength of 1.01.

TCCCTGTCAGTCATAGAGA showed a TetR repression strength of 0.617. For the sequence TCCCCATCAGTGAGCGAGA, the TetR repression strength is 0.19. In turn, TCCCTGGAAGTGTTCGAGA displayed a TetR repression strength of 0.277. For the sequence TCCCCTGGAGTAGGCGAGA, the TetR repression strength stood at 0.0907. TCCCTATGAGTGGTAGAGA yielded a TetR repression strength of 0.288. Take TCCCGAGTAGTGGCTGAGA: the TetR repression strength was found to be 0.311. As for TCCCTGTCAGTGGCAGAGA, the TetR repression strength came to 0.545. Then TCCCGAGTAGTAACGGAGA, with 0.461. Consider TCCCAGTTAGTTCGGGAGA, for which the TetR repression strength amounted to 0.0688. The value for TCCCGTGTAGTTGCAGAGA was 0.976; that for TCCCGCTGAGTTAGGGAGA was 0.929. Turning to TCCCGAGGAGTGCCAGAGA, the TetR repression strength worked out at 0.547.

TCCCTTGCAGTGATCGAGA yielded a TetR repression strength of 0.654.

Consider TCCCCATCAGTAACGGAGA, for which the TetR repression strength worked out at 0.304. The value for TCCCGAGCAGTGGAGGAGA was 0.35; that for TCCCTTTTAGTGCATGAGA was 0.711.

With TCCCGGTCAGTTCCTGAGA, the TetR repression strength turned out to be 0.26.

As to TCCCTTTCAGTAGGGGAGA, the TetR repression strength was determined as 0.194. Then TCCCGGGGAGTTAGGGAGA, with 0.346; and TCCCGACTAGTTCGCGAGA, with 0.367; and TCCCCGTCAGTTTGCGAGA, with 0.741. The sequence TCCCGATGAGTTAGGGAGA gave a TetR repression strength of 0.296. TCCCTCTAAGTAATAGAGA came in with a TetR repression strength of 0.472. On to TCCCTGGTAGTGACCGAGA, for which the TetR repression strength turned out to be 0.116. In turn, TCCCAAACAGTTTGTGAGA yielded a TetR repression strength of 0.0981. The value for TCCCCGCCAGTCTAGGAGA was 0.681. The value for TCCCTAAGAGTGCTGGAGA was 0.768; that for TCCCTATGAGTAGTAGAGA was 0.204; that for TCCCTAGCAGTCTTCGAGA was 0.495. Consider TCCCTATCAGTGAAGGAGA, for which the TetR repression strength stood at 0.51. Then TCCCTGGTAGTTGCTGAGA, with 0.189; and TCCCTTATAGTCTCGGAGA, with 0.214; and TCCCTTTCAGTCATCGAGA, with 0.53.

Turning to TCCCTTTCAGTAATAGAGA, the TetR repression strength stood at 0.745. The sequence TCCCGATGAGTTAATGAGA registered a TetR repression strength of 0.196.

Take TCCCACTCAGTGCATGAGA: the TetR repression strength is 0.218.

Take TCCCTATCAGTTACCGAGA: the TetR repression strength stood at 0.663. The value for TCCCATGGAGTTCGAGAGA was 0.0732; that for TCCCAAGTAGTTGGTGAGA was 0.774. Sequence TCCCATCTAGTGTGTGAGA came in with a TetR repression strength of 0.253. Then TCCCCTGCAGTTGGAGAGA, with 0.159.

Take TCCCGAACAGTGGGAGAGA: the TetR repression strength is 0.231. Then TCCCGAGCAGTGAGAGAGA, with 0.689.

Sequence TCCCGAACAGTGGGGGAGA returned a TetR repression strength of 0.367.

TCCCACGGAGTTACGGAGA came in with a TetR repression strength of 0.224. Then TCCCTATCAGTGGCAGAGA, with 0.771. The value for TCCCTATCAGTGCTGGAGA was 0.86. Regarding TCCCTAGCAGTGGTGGAGA, the TetR repression strength worked out at 0.27. TCCCGGCTAGTAGTTGAGA had a TetR repression strength of 0.295.

Take TCCCTGGTAGTGACAGAGA: the TetR repression strength was found to be 1.03. The value for TCCCTCGTAGTCTAAGAGA was 0.142; that for TCCCTATCAGTGTGAGAGA was 0.919.
